Hits are enriched below; roughly 4.2% of the tested compounds scored in any of these assays.
VDR inhibitor: inhibitors of human vitamin D receptor; 0.93% of 400,000 active; VDR-SRC2-3 peptide fluorescence polarization, 2 h; AID 504847; Potency, µM, actives largely listed as inhibitors; P11473
Target sequence (P11473 whole entry, looked up): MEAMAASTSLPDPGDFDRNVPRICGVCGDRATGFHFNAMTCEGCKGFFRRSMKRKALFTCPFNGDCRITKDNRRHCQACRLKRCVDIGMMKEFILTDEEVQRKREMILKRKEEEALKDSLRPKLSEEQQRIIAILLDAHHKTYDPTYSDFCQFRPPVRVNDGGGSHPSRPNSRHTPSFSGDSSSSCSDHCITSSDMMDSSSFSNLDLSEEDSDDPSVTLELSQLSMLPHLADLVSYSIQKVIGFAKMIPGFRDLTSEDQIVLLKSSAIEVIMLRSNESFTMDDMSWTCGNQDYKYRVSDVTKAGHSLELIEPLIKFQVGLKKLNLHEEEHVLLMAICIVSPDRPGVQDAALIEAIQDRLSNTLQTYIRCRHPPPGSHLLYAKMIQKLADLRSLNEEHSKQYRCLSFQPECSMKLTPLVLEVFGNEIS
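FP read-out; VDR + SRC2-3 coactivator peptide; 23 nl compound by pintool; 2 h RT incubation; reagents held at 4 deg C, protected from light.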
12-LOX inh: inhibitors of human 12S-lipoxygenase ALOX12; P18054; 1.1% of 580,000 active; Potency, µM (highest dose often 108 µM), usual class: inhibitors; purified 12hLO, xylenol orange hydroperoxide absorbance
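Hydroperoxide product was detected by ferrous iron/xylenol orange as the 573 to 405 nm absorbance ratio. Arachidonic acid at 40 uM (final) was turned over for 30 min at room temperature by 150 nM human 12hLO, pH 7.0 Hepes buffer, after 15 min compound preincubation.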
PLK1 PBD inh: blocks phosphopeptide binding to human PLK1 polo-box domain. P53350. Plk1 PBD binding of FITC phosphopeptide, fluorescence polarization. Potency, µM, actives largely listed as inhibitors. 2.8% of 360,000 active. AID 720504; further: series mostly up to about 57 µM; nearly all actives have a fitted effect of over 65% in size
Sfp inh: blocks B. subtilis Sfp PPTase activity | Q9F4F7 | Biochemical Sfp PPTase activity, qHTS | Potency, µM, actives largely listed as inhibitors | 3.5% of 310,000 active;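 further: the enzyme is Sfp with the accession as filed and its product quenches rhodamine fluorescence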
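After 15 min at room temperature with compound, 15 nM Sfp received 5 uM rhodamine-CoA plus 12.5 uM BHQ-2-ybbR (50 mM Hepes pH 7.6, 10 mM MgCl2). Rate came from the fluorescence difference over 30 min, ex 525/em 598 nm.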
Each line names hits and unclear results; the compound was inactive in the other large screens. The call rests on the fitted dose curve; in most records, active means well fitted curve in the direction sought with a large enough effect; inconclusive means small, poorly fitted or top-dose-only effect, or another doubt; inactive means no such curve, though single readings can be large; an effect the other way counts as inactive or inconclusive.

CNC(=S)N(Cc1ccc(OC)cc1)Cc1cc2cccc(C)c2[nH]c1=O	VDR inhibitor inconclusive, PLK1 PBD inh 13µM
COC(=O)c1ccccc1NC(=O)c1noc2c1CCC2	12-LOX inh inconclusive, PLK1 PBD inh inconclusive, Sfp inh inconclusive
Cc1ccc(CN2CCN(C(=O)C3CCCO3)CC2)cc1 (centres undefined)	none
COc1cccc(C2CC(c3ccccc3OC)n3ncnc3N2)c1 (centres undefined)	none
CC#CC[N+](C)(CC#CC)CC(=O)c1ccccc1	none
CCOc1ccc(N(CC(=O)Nc2c(C)cc(C)cc2C)C2=NC3CS(=O)(=O)CC3S2)cc1 (centres undefined)	none (no result: VDR inhibitor, PLK1 PBD inh, Sfp inh)
COc1cc(C2=CCN(C(C)=O)CC2)ccc1OC(C)=O	none (no result: PLK1 PBD inh, Sfp inh)
CNc1ccc(/C=C(\CCC(=O)O)c2nc3ccccc3s2)cc1[N+](=O)[O-]	none
COc1ccc(C2=CC3=C(Br)C(=O)C(C)(OC(=O)CCc4ccccc4)C(=O)C3=CO2)cc1 (centres undefined)	none (no result: 12-LOX inh, PLK1 PBD inh)
CC(C)(C)c1ccc(-c2nnc3sc(-c4ccccn4)nn23)cc1	VDR inhibitor inconclusive, PLK1 PBD inh 21µM, Sfp inh 45µM
CC1CCN(C(=O)c2cc3c(ccc4ccccc43)o2)CC1	12-LOX inh 44.7µM
Cn1c(=O)[nH]c(=O)c2c1[nH]c(=S)n2Cc1ccc(Cl)cc1	VDR inhibitor inconclusive, 12-LOX inh inconclusive, PLK1 PBD inh 12µM, Sfp inh 8.9µM
COc1ccc(OC)c(NC(=O)CSc2nc3ccccc3c(=O)n2CCNC(C)=O)c1	none
O=S(Cc1ccccc1)Cc1ccccc1	none (no result: Sfp inh)
CCCSc1ccccc1C(=O)Nc1cccc(C)c1C	12-LOX inh 25µM (no result: VDR inhibitor, PLK1 PBD inh, Sfp inh)
COc1ccccc1N1CCN(C(=O)c2ccc3c(c2)NC(=O)C(CSCc2ccccc2C)N3)CC1 (centres undefined)	Sfp inh 50.1µM (no result: VDR inhibitor, 12-LOX inh, PLK1 PBD inh)
CCCCNC(=O)c1ccccc1Cl	12-LOX inh inconclusive
COc1ccc(Cc2n[nH]c(=S)o2)cc1	none
Cc1ccccc1OCC(=O)NC(Cc1c[nH]c2ccccc12)C(=O)O (centres undefined)	12-LOX inh inconclusive
N#CCCN(C(=S)NC(=O)c1cccs1)c1ccccc1F	VDR inhibitor inconclusive, 12-LOX inh inconclusive, PLK1 PBD inh 19µM (no result: Sfp inh)
O=C(c1ccco1)N1CCN(C(=O)c2cc3c(s2)-c2ccccc2OC3)CC1	12-LOX inh inconclusive, Sfp inh 50µM
Cc1cccc(CSCc2ccc(-c3nc(-c4ccc(Br)cc4)no3)o2)c1	12-LOX inh 3.5µM (no result: VDR inhibitor, PLK1 PBD inh, Sfp inh)
CC(=O)C1=C(O)C(=O)N(C)C1c1ccccc1F (centres undefined)	12-LOX inh inconclusive
O=C(C[n+]1ccc(-c2cc(C(=O)Nc3cccc(C(F)(F)F)c3)c3ccccc3n2)cc1)c1cccc([N+](=O)[O-])c1	12-LOX inh inconclusive, PLK1 PBD inh inconclusive, Sfp inh 50µM
CC1(C)CC2(CC(c3ccccc3)Oc3cc(O)ccc32)NC(=S)N1 (centres undefined)	12-LOX inh 32µM
COc1cc(CN2CCNC(=O)C2CC(=O)N(C)CCC2CCOCC2)cc(OC)c1 (centres undefined)	VDR inhibitor inconclusive, PLK1 PBD inh 26.7µM
O=C(NC(=S)N(Cc1ccccc1)c1ccccn1)C1CC1	12-LOX inh inconclusive, PLK1 PBD inh 21.2µM
Cc1nn(-c2ccccc2)cc1C(c1c(N)[nH]c(=S)[nH]c1=O)c1c(N)[nH]c(=S)[nH]c1=O	12-LOX inh 6.31µM, Sfp inh 22.4µM
CC1CCC(NC(=O)CCCn2sc3ccccc3c2=O)CC1 (centres undefined)	VDR inhibitor inconclusive, PLK1 PBD inh 27µM
Cc1cnc(CCNC(=O)c2n[nH]c3ccccc23)n1C1CC1	none (no result: VDR inhibitor, PLK1 PBD inh, Sfp inh)
CCOC(=O)C1CCCN(C(=O)c2cccc(S(=O)(=O)NCc3ccccc3)c2)C1 (centres undefined)	none (no result: VDR inhibitor, Sfp inh)
COc1cccc(NC(=S)N2CCN(c3ccccn3)CC2)c1	VDR inhibitor inconclusive, 12-LOX inh inconclusive, PLK1 PBD inh 27µM
O=C1Nc2cc(C(=O)N3CCN(c4ccccc4F)CC3)ccc2NC1CSCc1ccccc1F (centres undefined)	Sfp inh 56.2µM (no result: VDR inhibitor, 12-LOX inh, PLK1 PBD inh)
CS(=O)(=O)c1ccc(-c2cccc(NC(=O)COc3ccccc3)c2)nn1	none
O=C(Nc1c(-c2ccc3c(c2)OCO3)[nH][nH]c1=O)c1ccccc1	12-LOX inh 28µM, PLK1 PBD inh 13µM (no result: VDR inhibitor, Sfp inh)
C=CCc1cccc(CNc2nc3ccccc3n2CCN2CCOCC2)c1O	none
CCCCCCCCCCCCCCCC(=O)OCC(COP(=O)(O)OCC[N+](C)(C)C)OC(=O)CCCCCCCCCCCCCCC (centres undefined)	none (no result: 12-LOX inh, PLK1 PBD inh)
Cc1c(Cl)cccc1NC(=S)NCc1cccn1C	VDR inhibitor inconclusive, PLK1 PBD inh 17µM
Cc1ccccc1-c1ccc2ncnc(NC3CC3)c2c1	VDR inhibitor inconclusive (no result: PLK1 PBD inh)
Cc1ccccc1C(=O)OCC(=O)Nc1cccc(S(=O)(=O)N2CCCCC2)c1	none (no result: VDR inhibitor, Sfp inh)
Cc1ccc(S(=O)(=O)Nc2ccccc2N=Cc2ccc([N+](=O)[O-])cc2[N+](=O)[O-])cc1	VDR inhibitor inconclusive, 12-LOX inh 25.1µM (no result: Sfp inh)
CCc1ccc(CNC(=O)Cn2nc(C)c3c(C)n(-c4ccc(C)cc4)nc3c2=O)cc1	12-LOX inh inconclusive (no result: PLK1 PBD inh, Sfp inh)
